Structures can show the parent of a compound that is named as a salt.

The subject of the experiment is Danio rerio larvae (5 dpf). Put plainly: optomotor response to fast red moving lines, difference vs DMSO (percentage points (treated minus DMSO)); higher = more of the behaviour than the DMSO vehicle control. The settings on record: 10 µM; exposure time: 3 h pre-incubation + 3 h imaging. The method, then: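 5-dpf wild-type zebrafish larvae were imaged in 96-well plates. They were treated with 190 Tocris FDA-approved drugs at 10 µM (1 µl/ml DMSO) for 3 h before and 3 h during imaging at 28.5 °C, 48 larvae per drug. Automated image analysis gave % time moving and optomotor responses. Values are drug group mean minus DMSO vehicle mean (n=844), in percentage points, for 10 behaviours.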
As to `CC(C)(C)NC(=O)[C@@H]1C[C@@H]2CCCC[C@@H]2CN1C[C@@H](O)[C@H](Cc1ccccc1)NC(=O)[C@H](CC(N)=O)NC(=O)c1ccc2ccccc2n1` [Saquinavir mesylate], the optomotor response was -8.88. Turning to `COc1ccccc1OCCNCC(O)COc1cccc2[nH]c3ccccc3c12` (stereo not given) [Carvedilol], the optomotor response was -10.6. Consider `Cc1cccc(C)c1OCC(C)N` (stereo not given) [Mexiletine hydrochloride], for which the optomotor response was 0.599. For `NS(=O)(=O)Cc1noc2ccccc12` [Zonisamide] the value was -0.856; for `CC(=O)NC[C@H]1CN(c2ccc(N3CCOCC3)c(F)c2)C(=O)O1` [Linezolid], 5.73. With `CCCCNc1cc(C(=O)O)cc(S(N)(=O)=O)c1Oc1ccccc1` [Bumetanide], the optomotor response was -7.16. As for `O=C(O[C@@H]1C[C@@H]2C[C@H]3C[C@H](C1)N2CC3=O)c1c[nH]c2ccccc12` [Dolasetron mesylate], the optomotor response was -6.96. Turning to `COCCc1ccc(OCC(O)CNC(C)C)cc1` (stereo not given) [Metoprolol tartrate], the optomotor response is -7.77.

Consider `CC(C)c1nc(CN(C)C(=O)N[C@H](C(=O)N[C@@H](Cc2ccccc2)C[C@H](O)[C@H](Cc2ccccc2)NC(=O)OCc2cncs2)C(C)C)cs1` [Ritonavir], for which the optomotor response is -9.38. Then `CCOc1nc2cccc(C(=O)O)c2n1Cc1ccc(-c2ccccc2-c2noc(=O)[nH]2)cc1` [Azilsartan], with -3.36; and `CC(=O)O[C@]1(C(C)=O)CC[C@H]2[C@@H]3C=C(C)C4=CC(=O)CC[C@]4(C)[C@H]3CC[C@@]21C` [Megestrol Acetate], with -10.3. Consider `CN(C)CCc1c[nH]c2ccc(Cn3cncn3)cc12` [Rizatriptan benzoate], for which the optomotor response was found to be 5. For `C=C1[C@H](CO)[C@@H](O)C[C@@H]1n1cnc2c(=O)[nH]c(N)nc21` [Entecavir] the value was -0.927; for `CCOc1cc(CC(=O)N[C@@H](CC(C)C)c2ccccc2N2CCCCC2)ccc1C(=O)O` [Repaglinide], -12.1. Regarding `COc1cc2nc(N3CCN(C(=O)c4ccco4)CC3)nc(N)c2cc1OC` [Prazosin hydrochloride], the optomotor response was determined as 3.73. Regarding `CN1CC(=O)N2[C@H](c3ccc4c(c3)OCO4)c3[nH]c4ccccc4c3C[C@@H]2C1=O` [Tadalafil], the optomotor response is -10.2. Then `C[C@H]1O[C@H](O[C@H]2[C@H](O)[C@@H](O)[C@@H](O[C@H]3[C@H](O)[C@@H](O)C(O)O[C@@H]3CO)O[C@@H]2CO)[C@H](O)[C@@H](O)[C@@H]1N[C@H]1C=C(CO)[C@@H](O)[C@H](O)[C@H]1O` (stereo not given in full) [Acarbose], with 12.4. Take `CC(=O)S[C@@H]1CC2=CC(=O)CC[C@]2(C)[C@H]2CC[C@@]3(C)[C@@H](CC[C@@]34CCC(=O)O4)[C@H]12` [Spironolactone]: the optomotor response was -11.3. Turning to `O=C1CCc2cc(OCCCCc3nnnn3C3CCCCC3)ccc2N1` [Cilostazol], the optomotor response was -1.51. Take `CC1=Nc2ccc(Cl)cc2S(=O)(=O)N1` [Diazoxide]: the optomotor response is -1.95.

In the case of `Cc1ccc(N(CC2=NCCN2)c2cccc(O)c2)cc1` [Phentolamine Mesylate], the optomotor response is 7.53. For the compound `CCOC(=O)[C@H](CCc1ccccc1)N[C@H]1CCc2ccccc2N(CC(=O)O)C1=O` [Benazepril hydrochloride], the optomotor response is -1.29. Consider `CC(C)c1nc(N(C)S(C)(=O)=O)nc(-c2ccc(F)cc2)c1/C=C/[C@@H](O)C[C@@H](O)CC(=O)O` [Rosuvastatin calcium], for which the optomotor response turned out to be 11.1. For the compound `Cn1nnc2c(C(N)=O)ncn2c1=O` [Temozolomide], the optomotor response is -10.8. On to `COc1ccc(C[C@@H](C)NC[C@H](O)c2ccc(O)c(NC=O)c2)cc1` [Arformoterol tartrate], for which the optomotor response is -17.7. Take `C[C@H]1C[C@@H]2[C@H]([C@@H](O)C[C@@]3(C)[C@H]2CC[C@]3(O)C(=O)CO)[C@@]2(C)C=CC(=O)C=C12` [Methylprednisolone]: the optomotor response was -4.16.

As for `CC(C)CN(C[C@@H](O)[C@H](Cc1ccccc1)NC(=O)O[C@H]1CO[C@H]2OCC[C@H]21)S(=O)(=O)c1ccc(N)cc1` [Darunavir], the optomotor response stood at 1.68.

In the case of `C[C@]12CCC(=O)C=C1CC[C@@H]1[C@@H]2[C@@H](O)C[C@@]2(C)[C@H]1CC[C@]2(O)C(=O)CO` [Hydrocortisone], the optomotor response is -1.8. Regarding `CN1CCN(CCCN2c3ccccc3Sc3ccc(Cl)cc32)CC1` [Prochlorperazine dimaleate], the optomotor response was found to be 2.92. In the case of `COC(c1ccccc1)(c1ccccc1)[C@H](Oc1nc(C)cc(C)n1)C(=O)O` [Ambrisentan], the optomotor response is -12.3. For `CC(C)(C(=O)c1cccnc1)c1cccnc1` [Metyrapone] the value was -11.5; for `CCOC(=O)C1=C(C)NC(C)=C(C(=O)OC)C1c1cccc(Cl)c1Cl` (stereo not given) [Felodipine], -15.9; for `CC1(C)O[C@@H]2[C@@H](CO[C@@]3(COS(N)(=O)=O)OC(C)(C)O[C@@H]23)O1` [Topiramate], -10.6. Take `Cc1ccsc1C(=CCCN1CCC[C@@H](C(=O)O)C1)c1sccc1C` [Tiagabine hydrochloride]: the optomotor response came to 21.7. Regarding `COc1cc2nc(N3CCN(C(=O)C4COc5ccccc5O4)CC3)nc(N)c2cc1OC` (stereo not given) [Doxazosin mesylate], the optomotor response is -4.8. As to `O=C(c1ccc(OCCN2CCCCC2)cc1)c1c(-c2ccc(O)cc2)sc2cc(O)ccc12` [Raloxifene hydrochloride], the optomotor response was -14.5.

In the case of `CN(C)CC/C=C1/c2ccccc2COc2ccc(CC(=O)O)cc21` [Olopatadine hydrochloride], the optomotor response came to 5.8.

Regarding `C=CC(=O)N1CCC[C@@H](n2nc(-c3ccc(Oc4ccccc4)cc3)c3c(N)ncnc32)C1` [Ibrutinib], the optomotor response is -0.957.

`C/C(O)=C(\C#N)C(=O)Nc1ccc(C(F)(F)F)cc1` [Teriflunomide]: the optomotor response was -7.56. Consider `CCCc1nc2c(C)cc(-c3nc4ccccc4n3C)cc2n1Cc1ccc(-c2ccccc2C(=O)O)cc1` [Telmisartan], for which the optomotor response came out at 7.51.
